Screening results from PubChem.
Most compounds without a hit are left out; they make up all but 4.5% or so of the library.
tim23-1 inh: growth inhibitors of tim23-1 mutant yeast, primary screen, luminescence, uHTS; S. cerevisiae tim23-1 growth, BacTiter-Glo luminescence, 24 h; inhibition, % at 20 µM; 330,000 tested, 1.3% active;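 active = growth inhibition of the mutant yeast at or above 50%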;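 also: temperature-sensitive mutant grown at 25 °C; plate controls were DMSO-treated mutant yeast for no effect and medium wells lacking yeast for full effect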
PfHsp90 set2: growth inhibition of PfHsp90-expressing yeast, primary screen, antimalarial PfHsp90 inhibitor project, S. cerevisiae, BacTiter-Glo luminescence, single point, set 2 | AID 504621, 2011 | BacTiter-Glo ATP, 48 h; yeast lacking PDR1 and PDR3 efflux regulators | inhibition, % at 9.4 µM | 310,000 tested, 0.32% active;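 active = every replicate shows inhibition above about 80%, whatever the replicate mean, limit read from the data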;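 also: 0% = DMSO neutral controls and 100% = 20 µM radicicol positive controls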
TIM10 inh: growth inhibitors of isogenic TIM10 control yeast, primary screen, counter-screen for tim10-1 yeast inhibitor project, luminescence, uHTS; AID 463195, 2010; S. cerevisiae TIM10 strain growth, BacTiter-Glo luminescence, 24 h; inhibition, % at 10 µM; 330,000 tested, 1.4% active;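 active = inhibition of 40% or more at the single tested concentration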;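 also: wild-type TIM10 isogenic control strain grown at permissive 25 °C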
SKKanGAS inh: S. pyogenes SKKanGAS growth inhibitors in kanamycin, primary screen, streptokinase expression inhibitor project, SKKanGAS strain, BacTiter-Glo luminescence; 6 h; inhibition, % at 7.5 µM; 300,000 tested, 1.3% active;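 active = mean replicate score, as percent of positive control median, at least 50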;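 also: strain carries kanamycin resistance gene driven by streptokinase promoter and grows in 40 µg/ml kanamycin; loss of luminescence reflects streptokinase promoter inhibition or plain growth inhibition; 0% = median of DMSO wells and 100% = positive control at its reference dose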
tim10-1 inh: growth inhibitors of tim10-1 mutant yeast, primary screen, luminescence, uHTS. S. cerevisiae tim10-1 ts strain growth, BacTiter-Glo, 24 h. inhibition, % at 20 µM. 330,000 tested, 2.2% active;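 active = inhibition of at least 40%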;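 also: mutant grown at 25 °C; 0% = DMSO wells with yeast and 100% = wells holding no yeast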
NLRP3 yeast inh: NALP3 inflammasome inhibitors in reconstituted yeast, primary screen, luminescence, uHTS | Yeast reconstituted NLRP3/ASC/caspase-1, beta-gal luminescence, 24 h | inhibition, % at 10 µM | 330,000 tested, 0.39% active | AID 2825, 2010;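 active = inhibition of 50% or more; inactive = inhibition below 50%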;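 also: plate controls were induced DMSO wells for no effect and uninduced yeast grown without galactose for full effect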
tim23-1 conf: tim23-1 mutant yeast growth inhibitors, confirmation, luminescence, single concentration; shares compounds with tim23-1 inh; S. cerevisiae tim23-1 growth, BacTiter-Glo luminescence, 24 h; inhibition, % at 20 µM; 4,400 tested, 83% active;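 active = inhibition above about 39% in either of two replicate wells at 20 µM, limit read from the data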;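 also: temperature-sensitive tim23-1 mutant grown at 25 °C; 0% = DMSO wells with yeast and 100% = medium wells without yeast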
* = called active by the depositor; . = no result shown.

SMILES | tim23-1 inh | PfHsp90 set2 | TIM10 inh | SKKanGAS inh | tim10-1 inh | NLRP3 yeast inh | tim23-1 conf
CCOC(=O)CN1C(=O)CC(c2ccc([N+](=O)[O-])cc2)C1=O (configuration not stated) | 66* | -8 | 21 | 2 | 34 | 3 | 66*
COc1cc(/C=C(\C#N)c2nc3ccccc3[nH]2)ccc1Oc1ccc([N+](=O)[O-])cn1 | 58* | 0 | 29 | 18 | 11 | 29 | 36
Cc1ccc2c(c1)COc1c3ccc(C(=O)NC(C)C)cc3nn1-2 | 51* | 5 | 32 | -8 | 28 | 19 | 48*
Cn1nnnc1Sc1ncnc2scc(-c3ccc(Br)cc3)c12 | 68* | . | 21 | . | 20 | 3 | 59*
O=C(COC(=O)c1cncc(Br)c1)NC1CCCCC1 | 1 | -30 | -22 | 0 | -1 | 25 | .
CCc1c(C)nc2cc(-c3cc(OC)cc(OC)c3)nn2c1N1CCCC1 | 36 | -38 | 29 | 18 | -3 | 21 | .
CNc1nc(N)c(C(=O)C23CC4CC(CC(C4)C2)C3)s1 | 51* | -7 | 23 | -5 | 38 | 23 | 50*
CCOc1ccc(NS(=O)(=O)c2ccc3c(c2)N(C(C)=O)CCS3)cc1 | 9 | 14 | 12 | 7 | 9 | 13 | .
Cc1ccc(NCC(=O)N/N=C\c2ccc([N+](=O)[O-])o2)cc1 | 55* | -6 | 28 | -18 | 34 | 39 | 41*
CC(Nc1cc(=O)n(C)c(=O)n1C)c1ccccc1 (configuration not stated) | 52* | -8 | 9 | -1 | 3 | -7 | 2
O=S(=O)(Cc1ccc(Cl)cc1)Nc1ccc2c(c1)OCO2 | 59* | 10 | 38 | -2 | 36 | 34 | 49*
COc1nn(-c2ccccc2)c(=O)c(Cl)c1Cl | 51* | 2 | 18 | -7 | 21 | 12 | 38
O=C(COc1ccccc1[N+](=O)[O-])NCCCN1CCCC1=O | 7 | -21 | 3 | . | -5 | 10 | .
NS(=O)(=O)c1ccc(N2N=C(c3ccccc3)CC2c2cccc(Br)c2)cc1 (configuration not stated) | 52* | 19 | 13 | . | 35 | . | 33
COc1ccc(S(=O)(=O)N2CCOCC2)cc1NC(=O)C1CC1 | -10 | -1 | -8 | . | 0 | 13 | .
Cc1ccc(CSc2nnc(-c3cccc(S(=O)(=O)N4CCOCC4)c3)n2C2CCCC2)cc1 | 52* | -1 | 17 | -7 | 15 | 2 | 43*
Cn1c(CNC(=O)CNS(=O)(=O)c2ccc(Br)cc2)cc(=O)n(C)c1=O | 1 | -10 | -9 | -2 | 0 | 6 | .
Cc1ccc2nc(N(CCN(C)C)C(=O)c3ccc4c(c3)OCCO4)sc2c1 | 0 | 1 | 3 | 8 | 15 | 5 | .
O=C1C=C(c2cccc(Cl)c2O)C[C@@H](c2ccc(Cl)cc2)C1 | 57* | -3 | 3 | . | 16 | 20 | 40*
Cn1c(=O)c2c(nc(CN3CCc4ccccc4C3)n2Cc2cccc(Cl)c2)n(C)c1=O | 51* | -1 | 36 | 13 | 37 | -4 | 54*
Cc1cc(C)c2nc(NC(=O)c3cc(C)on3)sc2c1 | -3 | -38 | 9 | -3 | -2 | 8 | .
CN(C)/C=C/C(=O)c1ccccc1 | -1 | -1 | -3 | -4 | 11 | -2 | .
CCOC(=O)[C@H]1[C@H]2COc3ccc(Br)cc3[C@@H]2N2C(=O)N(c3ccccc3)C(=O)[C@@]12C | 50* | -12 | 24 | . | 24 | 2 | 28
CCCCN(CCCC)CCNC(=O)CSCc1ccc(C)cc1 | 9 | -11 | -15 | -1 | -5 | 5 | .
CSc1nc(S(=O)(=O)c2ccc(C)cc2)c(Cl)s1 | 18 | . | -25 | 7 | 18 | -51 | .
SMILES | tim23-1 inh | PfHsp90 set2 | TIM10 inh | SKKanGAS inh | tim10-1 inh | NLRP3 yeast inh | tim23-1 conf
COCCn1c(C)cc(C(=O)COC(=O)c2ccc([N+](=O)[O-])o2)c1C | 52* | 18 | 20 | 1 | 23 | 13 | 59*
NS(=O)(=O)c1ccc(CNC(=O)/C=C/c2cccc(Cl)c2)cc1 | -3 | -15 | -14 | 48 | -1 | 14 | .
Cc1onc(-c2ccccc2)c1C(=O)OCc1nnc(-c2ccccc2)o1 | 20 | -14 | -27 | -6 | 2 | 33 | .
O=C1c2ccccc2NC(c2ccc(-c3ccccc3F)o2)N1O (configuration not stated) | 30 | . | 10 | . | 21 | 22 | .
COc1cc(/C=C/c2ccc(O)cc2)cc(OC)c1 | 51* | 21 | 19 | 11 | 26 | -14 | 28
Cc1cc(NC(=O)Nc2cccc(Cl)c2)n(-c2ccccc2)n1 | 12 | 3 | -12 | -16 | 12 | 6 | .
COc1ccc(C2/C=C\CN(C(=O)c3ccccc3)CC(=O)N2Cc2cccc(F)c2)cc1 (configuration not stated) | 59* | 5 | 16 | . | 30 | . | 42*
Cc1ccc(C2=Nc3ccccc3N(C(=O)c3ccccc3)C(C)C2)cc1 (configuration not stated) | 52* | 24 | 33 | -19 | 39 | 8 | 41*
N#Cc1ccccc1S(=O)(=O)N1CCN(C(=O)C2CCCCC2)CC1 | 10 | -13 | -1 | . | 14 | -3 | .
CCN(CC)c1ccc(/C=N/N(c2ccccc2)c2ccccc2)c(O)c1 | 7 | 0 | 2 | -3 | 9 | -5 | .
COc1cc2cc(/C=C/C(=O)c3ccco3)c(Cl)nc2cc1OC | 49 | -31 | 36 | 3 | 36 | 4 | .
Cc1ccc(OCc2nc(-c3ccccn3)no2)c(Br)c1 | -1 | 3 | 0 | -4 | -11 | 42 | .
CCC(C)C(=O)Nc1ccc(OC)cc1OC (configuration not stated) | -4 | -2 | -16 | -3 | 15 | 19 | .
CN(C(=O)COC(=O)c1ccccc1C(=O)N(C)c1ccccc1)c1ccccc1 | 0 | 31 | -1 | 9 | 24 | 11 | .
NC(=S)N/N=C\c1ccc(-c2cccc(Cl)c2Cl)o1 | 43 | . | 29 | 25 | 14 | 24 | .
CCC(CC)C(=O)Nc1ccc(Sc2ccc([N+](=O)[O-])cc2)cc1 | 22 | -6 | 23 | 11 | 25 | -5 | .
CCCCN1C(=O)C(=O)N(CC(=O)N2CCc3ccccc32)C1=O | 15 | -1 | -4 | . | 10 | 5 | .
